Our source for the max response, negative = inhibition and Potency values is PubChem BioAssay AID1476 (National Center for Advancing Translational Sciences (NCATS), 2009).

Out of some 200,000 compounds screened, about 4,500 (2.2%) were called active. About 12% were inconclusive and are not listed. The call rests on the fitted dose curve; in most records, active means well fitted inhibition curve with a large enough effect; inconclusive means small, poorly fitted or top-dose-only effect, or effect the other way; inactive means flat fitted curve, though single readings scatter. The full list was thinned out, with actives kept by preference.
Potency means the concentration at half of the fitted maximal effect.

The target in this experiment is Cruzipain (Trypanosoma cruzi) (UniProt P25779). Kind of experiment: qHTS Assay for Promiscuous and Specific Inhibitors of Cruzain (without detergent). Further: nearly all actives have a fitted effect of over 40% in size.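 On max response, negative = inhibition: plate controls were enzyme without inhibitor for no effect and buffer without enzyme for full effect.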 The following applies: purified cruzain, Z-FR-AMC fluorescence, no detergent. The gist of the method: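 Detergent-free condition (0.00005% Triton X-100) in acetate buffer pH 5.5 with DTT. 1.5 nM enzyme and compound were pre-mixed 15 min, then 2 uM Z-FR-AMC substrate added; reaction progress from fluorescence change between first and third reads (60 s).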
Cruzipain (Trypanosoma cruzi), sequence (P25779 123-467 limits assumed): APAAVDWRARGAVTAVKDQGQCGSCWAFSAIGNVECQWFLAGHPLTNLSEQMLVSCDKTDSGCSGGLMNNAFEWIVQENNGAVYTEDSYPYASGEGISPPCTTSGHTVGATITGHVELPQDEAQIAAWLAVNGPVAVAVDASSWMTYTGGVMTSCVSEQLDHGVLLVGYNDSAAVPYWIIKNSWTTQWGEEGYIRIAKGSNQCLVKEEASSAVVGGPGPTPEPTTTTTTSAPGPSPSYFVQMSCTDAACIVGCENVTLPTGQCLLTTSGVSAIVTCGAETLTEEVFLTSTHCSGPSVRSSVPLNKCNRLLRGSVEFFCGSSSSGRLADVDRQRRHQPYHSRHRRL
For orientation: In qHTS, concentration-response curves come from the screen itself.
Turning to `CC(C)Nc1nnc(SCC(=O)c2c[nH]c3ccccc23)s1`, the max response, negative = inhibition is -13.7% (inactive). For `Cc1ccc(NC(=O)NC(C)c2c(-n3cccc3)sc(C)c2C)c(C)c1` (stereo not drawn), the max response, negative = inhibition is -10.8% (inactive).

Consider `CCCOC(=O)c1c(NC(=O)c2cnn3c2NC(c2ccccc2)CC3C(F)(F)F)sc2c1CCCC2` (stereo not drawn), for which the Potency was 5.01 µM (active). Take `Cc1cccc(NC(=O)c2sc(-c3ccccc3)nc2-c2ccc([N+](=O)[O-])cc2)c1`: the Potency was 20 µM (active). As for `COc1ccc2[nH]c(C)c(CCN(Cc3cccs3)C(=S)Nc3ccccc3OC)c2c1`, the Potency is 15.8 µM (active).

For `COc1cccc(/C=N\NC(=O)C2=NNC(=O)C2C)c1O` (stereo not drawn), the max response, negative = inhibition was 14.7% (inactive). As to `CCc1ccc(NC(=O)CSc2nc3c([nH]c4ccccc43)c(=O)n2-c2cccc(OC)c2)cc1`, the Potency is 12.6 µM (active). Consider `COc1ccc(OC)c(CNC(=O)Cn2nc(C)c3c(C)n(-c4ccccc4)nc3c2=O)c1`, for which the max response, negative = inhibition is -8.59% (inactive). Take `COc1ccc(CNC(=O)Cn2nnc(-c3ccccc3F)n2)cc1`: the max response, negative = inhibition is -5.04% (inactive). Regarding `O=C(NCc1ccccn1)c1ccc2nc(-c3ccco3)c(-c3ccco3)nc2c1`, the Potency was 25.1 µM (active).

With `Cc1ccc(C)n1-c1nnc(N2CCC(C(=O)NCc3ccc(F)cc3)CC2)s1`, the max response, negative = inhibition is 5.22% (inactive). Consider `COc1ccc(Cn2ccnc2SCC(=O)NCc2ccco2)cc1`, for which the max response, negative = inhibition is -5.79% (inactive). Consider `O=C(CC1(O)C(=O)N(CN2CCOCC2)c2ccccc21)c1ccccc1` (stereo not drawn), for which the max response, negative = inhibition was 2.42% (inactive). Take `CCOC(=O)c1ccc(-c2ccc(/C=C(\C#N)C(=O)Nc3ccc(C)cc3)o2)cc1`: the max response, negative = inhibition is -9.9% (inactive).

In the case of `CC(=O)Nc1cccc(NC(=O)c2c(-c3ccccc3)noc2C)c1`, the max response, negative = inhibition was 2.43% (inactive). Take `Cc1onc(-c2ccc(F)cc2F)c1C(=O)Nc1cccc(C(F)(F)F)c1`: the max response, negative = inhibition was -6.18% (inactive).

Take `CSc1ccc(C2C(C(=O)Nc3ccccc3)=C(C)Nc3nc4ccccc4n32)cc1` (stereo not drawn): the max response, negative = inhibition was -7.45% (inactive).

In the case of `Cc1cc2c(c(=O)n1Cc1ccco1)C(c1ccccc1)C(C#N)=C(N)O2` (stereo not drawn), the max response, negative = inhibition is -4.14% (inactive).

With `C=CCNc1nnc(SCC(=O)N2CCCCC2)c2ccccc12`, the Potency was 20 µM (active).

On to `COc1ccc(CNC(=O)CCc2c(C)nn(-c3ccc(N4CCCC4)nn3)c2C)cc1`, for which the max response, negative = inhibition is 3.65% (inactive). Turning to `COc1ccc(-n2c(SCC(N)=O)nc3c(oc4ccccc43)c2=O)cc1`, the max response, negative = inhibition was -4.62% (inactive).

On to `CCN(c1ccc(Cl)cc1)S(=O)(=O)c1nnc(NC(=O)c2ccco2)s1`, for which the max response, negative = inhibition was 3.14% (inactive). For `O=C(Nc1ccc(N2C(=O)c3cccc4cccc(c34)C2=O)cc1)c1ccc(N2CCCCC2)c([N+](=O)[O-])c1`, the Potency was 7.94 µM (active).

In the case of `O=C(CSc1nc2ccccc2[nH]1)c1cccs1`, the max response, negative = inhibition was -7.22% (inactive). Regarding `Cc1ccc(C(=O)Nc2c(C(=O)NC(C)(C)C)oc3ccccc23)cc1`, the max response, negative = inhibition was 11.2% (inactive).

For `CCOc1cccc(C(=O)Nc2nnc(-c3cccs3)s2)c1`, the Potency is 15.8 µM (active). In the case of `CCOc1ccccc1NC(=O)Cn1nnc(C(=O)Nc2ccc(C)c(C)c2)c1N`, the max response, negative = inhibition was 0.467% (inactive). As to `CCCn1c(=O)c2c(C(F)(F)F)cc(-c3cccs3)nc2n(CCC)c1=O`, the Potency is 6.31 µM (active).

Turning to `O=C(Nc1cccc2ncccc12)c1ccc(-c2ccc(Cl)cc2Cl)o1`, the max response, negative = inhibition was -11.1% (inactive).

As for `CCN(C(=O)CSc1nnc(C)n2c1cc1occc12)c1ccccc1`, the max response, negative = inhibition is -4.51% (inactive). As to `CCOc1cccc(CNC(=O)c2ccc(N3CCCC3)c(NC(=O)Nc3ccccc3CC)c2)c1`, the max response, negative = inhibition is -7.71% (inactive).

For the compound `CCN(CC)C(=O)CSc1nc2ccccc2o1`, the Potency was 3.16 µM (active).

For the compound `O=C(NC(=S)Nc1ccc(NC(=O)c2cccs2)cc1)c1ccc([N+](=O)[O-])cc1`, the Potency is 12.6 µM (active). `Cn1c(=O)n(C)c2cc(C(=O)Nc3ccc4c(c3)OCO4)ccc21`: the max response, negative = inhibition was -14% (inactive).

Turning to `Clc1ccccc1-c1cc(NCCN2CCOCC2)ncn1`, the max response, negative = inhibition was -3.09% (inactive).

For the compound `CCC(C)(C)n1nnnc1C(c1ccccc1OC)N1CCSCC1` (stereo not drawn), the max response, negative = inhibition is 1.47% (inactive). Regarding `CCOC(=O)C1=C(O)CSC1=Nc1cccc(Cl)c1`, the max response, negative = inhibition is -9.26% (inactive).

With `CCn1cc(C(=O)NCc2ccc(C)cc2)c(=O)c2cc(S(=O)(=O)N3CCc4ccccc4C3)ccc21`, the max response, negative = inhibition is -8.13% (inactive). Take `COc1cc(CNCCSc2nnnn2C)ccc1OCc1ccc(Cl)cc1Cl`: the max response, negative = inhibition is 8.01% (inactive). As to `Cc1ccc2c(=O)cc(C(=O)Nc3sc4c(c3C(=O)NCc3cccnc3)CCCC4)oc2c1`, the max response, negative = inhibition is -7.89% (inactive). `COc1ccc(/C(C)=N/NC(=O)CCC(=O)Nc2ccc(Cl)cc2Cl)c(OC)c1`: the max response, negative = inhibition was 9.51% (inactive). With `Cc1ccc(CN2CCCn3nc(C(=O)NCc4ccccc4Cl)cc3C2=O)cc1`, the max response, negative = inhibition was 12.6% (inactive). For `Cc1ccc(-n2c(SCC(=O)Nc3ncc(Cl)cc3Cl)nc3ccccc32)cc1`, the Potency is 20 µM (active).

Regarding `COC(=O)c1ccc(CSc2nc3ccccc3c(=O)n2-c2cccc(OC)c2)o1`, the Potency is 25.1 µM (active). For `CCOc1ccc(NC(=O)C(=O)NCCc2csc3nc(-c4ccccc4F)nn23)cc1`, the max response, negative = inhibition is -1.02% (inactive).

`CC(=C1C(=O)c2ccccc2C1=O)N1CCN(c2ccccn2)CC1`: the max response, negative = inhibition is -6.99% (inactive). Take `C=CCNC(=O)/C(=C\c1cccc([N+](=O)[O-])c1)NC(=O)c1ccccc1`: the max response, negative = inhibition is 10.7% (inactive). With `CCOC(=O)c1c(-c2cccc(C)c2)csc1NC(=O)c1c(-c2ccccc2)noc1C`, the Potency was 7.94 µM (active). In the case of `CC(=O)Nc1ccc(NC(=O)c2cc3sccc3n2Cc2ccc(F)cc2)cc1`, the max response, negative = inhibition is 23.5% (inactive). As to `CCCCN(CC)C(=O)c1c[nH]c2ccc(S(=O)(=O)Nc3cccc(OC)c3)cc2c1=O`, the max response, negative = inhibition is -1.35% (inactive). For `COCCOC(=O)C1=C(C)N=c2s/c(=C\c3cccs3)c(=O)n2C1c1cccs1` (stereo not drawn), the max response, negative = inhibition is 14.7% (inactive). In the case of `COc1cccc(CNC(=O)c2ccc3c(c2)sc2nc(-c4cccc(OC)c4)cn23)c1`, the max response, negative = inhibition was -4.99% (inactive). Turning to `O=C(Nc1ccc2c(c1)CCC2)c1cccc(S(=O)(=O)Nc2ccccc2Cl)c1`, the max response, negative = inhibition is -19.6% (inactive). For the compound `CC(C)OC(=O)c1c(NC(=O)c2ccco2)sc2c1CCCC2`, the max response, negative = inhibition was -12.4% (inactive). Consider `O=C(c1ccccc1)N1CCN(c2ccc([N+](=O)[O-])c(NCc3ccco3)c2)CC1`, for which the max response, negative = inhibition was -12.2% (inactive).

For `CCc1ccccc1NC(=O)c1ccc2nc(CCc3ccccc3)oc2c1`, the max response, negative = inhibition is 1.42% (inactive).

Regarding `Cc1ccc(C(=O)Oc2coc(CSc3nnc(NC(=O)c4cccs4)s3)cc2=O)cc1C`, the Potency was 25.1 µM (active). Consider `Cc1cccc(C(=O)OCC(=O)Nc2sc3c(c2C#N)CCC3)c1`, for which the Potency was 25.1 µM (active). Take `O=c1cc(-c2ccc(O)c(O)c2)oc2cccc(O)c12`: the max response, negative = inhibition was 0.411% (inactive). Turning to `COC(=O)c1nc2ccccc2s1`, the max response, negative = inhibition is -9.6% (inactive). Same read-out and setting: for `O=C(COc1ccccc1Cl)Nc1ccc2nc(SCC(=O)N3CCCC3)sc2c1` the value was -3.05% (inactive); for `Cc1ccc(CNC(=O)c2c(O)nc3c(C)cccn3c2=O)cc1`, -9.77% (inactive); for `COc1ccc(NC(=O)CCCc2nnc3n(CCC(C)C)c(=O)c4sccc4n23)c(OC)c1`, -6.21% (inactive).

For the compound `Cc1ccc2nc(COc3ccccc3NC(=O)Nc3ccc(F)c(Cl)c3)cc(=O)n2c1`, the max response, negative = inhibition was 4.26% (inactive). As for `CCOc1ccccc1NC(=O)Cn1c(=O)n(Cc2ccco2)c(=O)c2sc3ccccc3c21`, the max response, negative = inhibition is -0.26% (inactive). Consider `O=C(Nc1ccc(F)cc1F)c1ccc2c(=O)n3c(nc2c1)CCCCC3`, for which the max response, negative = inhibition is -3.34% (inactive). On the same count and under the same terms, for `COC(=O)c1ccccc1NC(=O)Cn1c(=O)cc(C)c2c(C)nn(-c3cccc(Cl)c3C)c21` the value was 1.01% (inactive); for `Cc1nc(NC(=O)CN(C)S(=O)(=O)c2ccc(Cl)cc2)sc1C`, -3.63% (inactive); for `CC(C)c1ccc(Cn2c(COc3ccccc3)nc3ccccc32)cc1`, -13.5% (inactive). On to `C/C(=N\Nc1nc2ccccc2[nH]1)c1cccs1`, for which the Potency was 25.1 µM (active). For the compound `COc1cccc(NC(=O)C(C)Oc2ccccc2)c1` (stereo not drawn), the max response, negative = inhibition was 2.56% (inactive). With `COc1cccc(NC(=O)N2CCN(C(=O)c3nsc4ccccc34)CC2)c1`, the max response, negative = inhibition is 16.2% (inactive). In the case of `Cc1ccc(NC(=O)CSc2nnc3[nH]c(=O)cc(C)n23)cc1Cl`, the max response, negative = inhibition is -3.39% (inactive). Still for that read-out and setting: for `COc1ccc(CCNC(=O)CCCCn2c(=O)c3ccccc3n(Cc3ccccc3C)c2=O)cc1OC` the value was -7.48% (inactive). For the compound `CN1CCN(C2(CNC(=O)COc3ccc(C(C)(C)C)cc3)CCCCC2)CC1`, the max response, negative = inhibition was -0.272% (inactive). Still for that read-out and setting: for `CN(C)c1ccc(-n2cccc2/C=N/n2cnnc2)cc1` the value was -10.4% (inactive); for `COCCNC(=O)c1ccc2c(c1)N(Cc1cccc(Cl)c1)C(=O)c1ccccc1S2(=O)=O`, 9.95% (inactive); for `Cc1noc2ncnc(NCc3ccccc3Cl)c12`, -9.31% (inactive). `CN(Cc1ccccc1)C(=O)c1cn(C)c2ccc(S(=O)(=O)N3CCCCC3)cc2c1=O`: the max response, negative = inhibition was -10.3% (inactive). Consider `Cc1cc(C(=O)OCC(=O)N2c3ccccc3NC(=O)C2(C)C)c(C)n1-c1ccccc1`, for which the max response, negative = inhibition was -5.2% (inactive).

For `COC(=O)c1ccccc1NC(=O)c1cnn(-c2ccc(F)cc2)c1-n1cccc1`, the max response, negative = inhibition is 3.91% (inactive). Same read-out and setting: as for `CO/N=C(/CS(=O)(=O)c1ccc(Br)cc1)c1ccc(OC)cc1`, the figure is 0.45% (inactive); as for `CN(Cc1ccccc1)C(=O)c1cn(C)c2ccc(S(=O)(=O)N(C)C3CCCCC3)cc2c1=O`, 5.7% (inactive); as for `CCn1cc(CCC(=O)NCc2ccc(F)cc2)c2ccccc21`, -13.6% (inactive). As for `CCOc1ccc(CNC(=O)c2cc(-c3ccc(Cl)s3)nc3ccccc23)cc1`, the max response, negative = inhibition is -5.14% (inactive).

As for `Cc1nnc(N2CCCC(C(=O)NCCN(C)C)C2)c2nn(-c3ccccc3)c(C)c12` (stereo not drawn), the max response, negative = inhibition was -14.7% (inactive).

Turning to `COc1ccc(OC)c(-n2nnc3c(sc4nc(C)c(Br)c(C)c43)c2=O)c1`, the max response, negative = inhibition is 15.9% (inactive). With `CCCC1=Nc2cc(C(=O)NCc3ccco3)ccc2Sc2ccccc21`, the max response, negative = inhibition is -12.6% (inactive).
